In PubChem BioAssay (EPA / NIEHS):
Inconclusive results are not listed. Calls of active or inactive are those of the source. The calls were made as follows: active = hit-call score of the fitted dose curve at least 0.9, where 1 is the maximum; inconclusive = response in the unintended direction; inactive = score below 0.9.

Assays:
[1] = target: rat Vasopressin 1 Receptor (V1), Avpr1a (gene 25107) (UniProt P30560); assay: NVS_GPCR_rV1: NovaScreen (NVS) G Protein-Coupled Receptor Assay for rat Vasopressin 1 Receptor (V1) (AID 2283316)
Method: NVS_GPCR_rV1 is a biochemical, single-readout assay that uses extracted gene-proteins from Rat liver membranes in a tissue-based cell-free assay. Measurements were taken 1.5 hours after chemical dosing in a 48-well plate.NVS_GPCR_rV1 is one of one assay component(s) measured or calculated from the NVS_GPCR_rV1 assay. It is designed to make measurements of radioligand binding, a form of binding reporter, as detected with scintillation counting signals by Filter-based radiodetection technology.Data from the assay component NVS_GPCR_rV1 was analyzed into 1 assay endpoint. This assay endpoint, NVS_GPCR_rV1, was analyzed in the positive analysis fitting direction relative to DMSO as the negative control and baseline of activity. […] Furthermore, this assay endpoint can be referred to as a primary readout, because the performed assay has only produced 1 assay endpoint. […]
Binding assays used specific radioligands (tritiated, iodinated) with non-radioactive competitive displacement ligands in agonist or antagonist protocols (as indicated) and various reference compounds and inhibitors to titrate specific binding to receptors and transporters. Most enzyme assays (CYPs, kinases, phosphatases, proteases, HDACs) used recombinant protein and specific substrates (fluorescence mostly, some colorimetric and radioactive) and inhibitors, followed by a biochemical separation of substrate and product. […]

[2] = target: Voltage-dependent N-type calcium channel subunit alpha-1B (Rattus norvegicus) (UniProt Q02294); assay: NVS_IC_rCaChN: NovaScreen (NVS) Ion Channel Assay for rat Calcium Channel, Type N (CaChN) (AID 2283317)

Chain of rat Vasopressin 1 Receptor (V1), Avpr1a (gene 25107) (P30560 whole entry, looked up): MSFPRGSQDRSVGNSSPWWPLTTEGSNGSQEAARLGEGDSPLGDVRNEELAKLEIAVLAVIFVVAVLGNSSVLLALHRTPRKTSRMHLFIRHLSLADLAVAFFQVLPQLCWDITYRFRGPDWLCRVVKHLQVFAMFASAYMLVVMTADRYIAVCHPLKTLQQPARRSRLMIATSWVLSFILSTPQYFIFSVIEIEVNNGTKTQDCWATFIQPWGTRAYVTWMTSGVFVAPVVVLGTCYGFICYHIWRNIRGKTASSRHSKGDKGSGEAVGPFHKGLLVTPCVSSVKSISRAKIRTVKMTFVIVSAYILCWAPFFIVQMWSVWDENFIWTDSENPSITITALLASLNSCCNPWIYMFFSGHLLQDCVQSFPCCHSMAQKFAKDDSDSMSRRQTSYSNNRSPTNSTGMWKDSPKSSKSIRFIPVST

Row | SMILES | AC50 [1] | outcome [2]
1 | COc1cc(OC)nc(NC(=O)NS(=O)(=O)c2ncccc2OCC(F)(F)F)n1 | 16.4 µM (active) | –
2 | CCCCC(C#N)(Cn1cncn1)c1ccc(Cl)cc1 (stereo not drawn) | 1.98 µM (active) | –
3 | N#Cc1c[nH]cc1-c1cccc2c1OC(F)(F)O2 | – | inactive
